Reference: PubChem BioAssay (Tox21)
Where “and” joins values, the source holds several entries; their conditions need not be identical. Identical values can stand only once. Results filed as inconclusive are left out. Calls of active or inactive are those of the source. The call rests on the fitted dose curve; in most records, active means well fitted curve in the direction sought with a large enough effect in the repeat runs; inconclusive means weak or mixed curves; inactive means no such curve, though single readings can be large; an effect the other way counts as inactive or inconclusive.

Key:
[1] = A CellTox Green Cytotoxicity Assay to monitor cytotoxicity in HepG2 cells - 0 hour (AID 1224882); further: nearly all actives have a fitted effect of over 35% in size
Method in brief: (§1)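 Real-time cytotoxicity: fluorescence of a cell-impermeant cyanine dye binding DNA of dead HepG2 cells, measured repeatedly (0–40 h) during compound exposure at 37 C. Cells seeded 600/well with reagent, dosed after 5 h.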

[2] = A CellTox Green Cytotoxicity Assay to monitor cytotoxicity in HepG2 cells - 32 hour (AID 1224883); further: nearly all actives have a fitted effect of over 50% in size; further: potency means the concentration at half of the fitted maximal effect
Method in brief: as §1

[3] = qHTS RealTime-Glo MT Cell Viability Assay in HepG2 cells - 16 hour (AID 1224885); further: nearly all actives have a fitted effect of over 50% in size
Method in brief: (§2)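 Viability was tracked continuously by NanoLuc luminescence from prosubstrate reduced by living HepG2 cells, at successive time points over 40 h of compound exposure. Cells with reagent were preincubated 5 h at 37 °C before compound addition.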

[4] = qHTS RealTime-Glo MT Cell Viability Assay in HEK293 cells - 24 hour (AID 1224886); further: nearly all actives have a fitted effect of over 50% in size; further: potency means the concentration at half of the fitted maximal effect; on activity change, negative = cytotoxicity: top concentration of the series differs between compounds
Method in brief: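 Viability tracked continuously by luminescence as live cells reduce a prosubstrate for NanoLuc; HEK293 cells preincubated 5 h, compound-treated at 37 C, and read at 0, 8, 16, 24, 32 and 40 h.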

[5] = qHTS RealTime-Glo MT Cell Viability Assay in HEK293 cells - 8 hour (AID 1224887); further: nearly all actives have a fitted effect of over 50% in size; further: potency means the concentration at half of the fitted maximal effect; on activity change, negative = cytotoxicity: top concentration of the series differs between compounds
Method in brief: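 Luminescence, which tracks viable cell number through reduction of the prosubstrate to a NanoLuc substrate, was read over continuous 37 C culture. Cells (600/well) were premixed with reagent and rested 5 h before 23 nL of compound in DMSO was pinned.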

[6] = A CellTox Green Cytotoxicity Assay to monitor cytotoxicity in HEK293 cells - 16 hour (AID 1224888); further: nearly all actives have a fitted effect of over 35% in size
Method in brief: (§3)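 Fluorescence from a DNA-binding dye excluded by viable cells was measured repeatedly in the same HEK293 wells (600 cells/well) during continuous compound exposure at 37 C. Each assay gives one read point: 0, 8, 16, 24, 32 or 40 h.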

[7] = qHTS RealTime-Glo MT Cell Viability Assay in HepG2 cells - 0 hour (AID 1224889); further: nearly all actives have a fitted effect of over 50% in size
Method in brief: as §2

[8] = A CellTox Green Cytotoxicity Assay to monitor cytotoxicity in HepG2 cells - 8 hour (AID 1224890); further: nearly all actives have a fitted effect of over 45% in size
Method in brief: as §1

[9] = qHTS assay to identify small molecule antagonists of the estrogen receptor alpha (ER-alpha) signaling pathway using the BG1 cell line in the presence of 0.1 nM 17-beta-estradiol - cell viability counter screen (AID 1259241); further: nearly all actives have a fitted effect of over 40% in size
Method in brief: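 Live-cell protease activity (CellTiter-Fluor fluorescence, 30 min) was read in the same wells after VM7Luc4E2 cells had been exposed to compounds with 0.1 nM 17beta-estradiol for 22 hr at 37C.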

[10] = A CellTox Green Cytotoxicity Assay to monitor cytotoxicity in HEK293 cells - 8 hour (AID 1224884); further: nearly all actives have a fitted effect of over 35% in size
Method in brief: as §3
On the % scale 0 is the no-effect control and ±100 the full control effect.

CN(C)C(=O)Nc1cccc(OC(=O)NC(C)(C)C)c1
inactive: Potency [1] | Potency [2] | Potency [3] | Potency [4] | Potency [5] | Potency [6] | outcome [7] | Potency [8] | Potency [9]

CC(C)[C@@H](C(=O)O[C@@H](C#N)c1cccc(Oc2ccccc2)c1)c1ccc(Cl)cc1
inactive: Potency [1] | Potency [2] | Potency [10] | Potency [3] | Potency [6] | outcome [7] | Potency [8] | Potency [9]

CCC1(CC)C(=O)NC(=O)NC1=O
inactive: Potency [1] | Potency [10] | Potency [3] | Potency [4] | Potency [5] | Potency [6] | outcome [7] | Potency [8]

O=C(Cc1ccccc1)c1ccccc1
inactive: Potency [1] | Potency [2] | Potency [3] | Potency [4] | Potency [5] | Potency [6] | outcome [7] | Potency [9]

COc1cc(CC#N)cc(OC)c1OC
inactive: Potency [1] | Potency [10] | Potency [3] | Potency [4] | Potency [5] | Potency [6] | outcome [7] | Potency [8]

O=CC=O
inactive: Potency [1] | Potency [2] | Potency [3] | Potency [4] | Potency [5] | Potency [6] | outcome [7] | Potency [8]

Nc1c(Br)cc(Br)c2c1C(=O)c1ccccc1C2=O
inactive: cytotoxicity [1] -4.24% [at 15.8 µM] | cytotoxicity increase [2] -5.33% [at 15.8 µM] | cytotoxicity increase [10] -10.2% [at 15.8 µM] | activity change, negative = cytotoxic [3] -7.09% [at 15.8 µM] | activity change [6] -11% [at 15.8 µM, stronger effect = higher value] | activity change, negative = cytotoxicity [7] -16.3% [at 15.8 µM] | cytotoxicity increase [8] -5.92% [at 15.8 µM] | activity change, negative = cytotoxicity [9] -0.0291% [at 19 µM]

O=C(CCl)CCl
active: Potency [2] 22.7 µM | Potency [4] 18 µM and 19.5 µM
inactive: Potency [1] | Potency [10] | Potency [3] | Potency [5] | Potency [6] | Potency [8] | Potency [9]

CCCC[N+](CCCC)(CCCC)CCCC
inactive: Potency [1] | Potency [2] | Potency [10] | Potency [3] | Potency [5] | Potency [6] | outcome [7] | Potency [8] | Potency [9]

CCCCCCCCP(=O)(O)O
inactive: Potency [1] | Potency [10] | Potency [3] | Potency [4] | Potency [5] | Potency [6] | outcome [7] | Potency [8]

CN1CC[C@]23c4c5ccc(O)c4O[C@H]2[C@@H](O)CC[C@H]3[C@H]1C5
inactive: Potency [1] | Potency [10] | Potency [3] | Potency [4] | Potency [5] | Potency [6] | outcome [7] | Potency [8] | Potency [9]

CCCCCBr
inactive: Potency [1] | Potency [2] | Potency [10] | Potency [3] | Potency [6] | outcome [7] | Potency [8]

CC(Cc1ccccc1)NCc1ccccc1Cl (stereo not drawn)
inactive: Potency [1] | Potency [10] | Potency [3] | Potency [4] | Potency [5] | Potency [6] | outcome [7] | Potency [8] | Potency [9]

O=C(O)C(F)(F)C(F)(F)C(F)(F)C(F)(F)C(F)(F)C(F)(F)C(F)(F)C(F)(F)F
inactive: Potency [1] | Potency [2] | Potency [10] | Potency [4] | Potency [5] | Potency [6] | Potency [8] | Potency [9]

CCCCC(CC)COC(=O)c1c(Br)c(Br)c(Br)c(Br)c1C(=O)OCC(CC)CCCC (stereo not drawn)
inactive: Potency [1] | Potency [10] | Potency [3] | Potency [4] | Potency [5] | Potency [6] | Potency [8] | Potency [9]

CCOP(=S)(OCC)Oc1ccc(S(C)=O)cc1 (stereo not drawn)
inactive: Potency [1] | Potency [10] | Potency [3] | Potency [4] | Potency [5] | Potency [6] | Potency [8] | Potency [9]

C[C@]12CC[C@H]3[C@@H](CCC4=CC(=O)CC[C@@H]43)[C@@H]1CC[C@@H]2OC(=O)CCc1ccccc1
inactive: Potency [1] | Potency [10] | Potency [3] | Potency [4] | Potency [5] | Potency [6] | outcome [7] | Potency [8] | Potency [9]

O=C(Cc1ccccc1)OCCc1ccccc1
inactive: Potency [1] | Potency [10] | Potency [3] | Potency [4] | Potency [5] | Potency [6] | outcome [7] | Potency [8] | Potency [9]

CCCN(CCC)C(=O)Cc1c(-c2ccc(Cl)cc2)nc2ccc(Cl)cn12
inactive: Potency [1] | Potency [10] | Potency [3] | Potency [6] | outcome [7] | Potency [8] | Potency [9]
active: Potency [4] 5.35 µM | Potency [5] 5.35 µM

CCCCOC(=O)CCC(=O)OCCCC
inactive: Potency [1] | Potency [10] | Potency [3] | Potency [4] | Potency [5] | Potency [6] | Potency [8] | Potency [9]

O=C=NC1CCCCC1
inactive: Potency [1] | Potency [10] | Potency [3] | Potency [4] | Potency [5] | Potency [6] | Potency [8] | Potency [9]

COC1CC(=C(c2cccs2)c2cccs2)C[N+](C)(C)C1 (stereo not drawn)
inactive: Potency [1] | Potency [10] | Potency [3] | Potency [4] | Potency [5] | Potency [6] | Potency [8] | Potency [9]
